According to PubChem BioAssay AID504336 (NMMLSC, 2011):
Activity calls are given as the source filed them.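 Rule for the calls: active = compounds whose GFP signal falls below 65% of the DMSO control level; inconclusive = fewer than 70 yeast cells counted in the well; inactive = the rest.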

test: TOR branch reporter RPL19A-GFP response – cell-based, S. cerevisiae, third cherry pick, flow cytometry, confirmation (AID 504336);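 note: median GFP fluorescence of all gated yeast cells by flow cytometry; ratio of well median fluorescence to plate mean of DMSO wells with DMSO = 100%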; conditions: S. cerevisiae RPL19A-GFP strain, 3 h, at 10 µM, stronger effect = lower value

GFP response relative to DMSO, inactive:
N#Cc1c(N)nc(N)nc1Nc1ccc(Br)cc1 99.6%
CN1CCN(C(=O)c2cc(COc3ccc(F)cc3Cl)on2)CC1c1ccccc1 (configuration not stated) 100%
C=CCNc1ncnc2ccccc12 103%
CC(=O)CC(=O)Nc1ccc(C(N)=O)cc1 100%
COc1cc(=O)n(C)c2c(O)cccc12 101%
COCCCNc1nc(N)c([N+](=O)[O-])c(Nc2ccccc2OC)n1 99.1%
O=C(Nc1ccccc1)O/N=C1/CCCc2occc21 100%
COc1ccc(Nc2nc(NN)nc(C)c2[N+](=O)[O-])cc1 99.3%
CNc1nc(N)c([N+](=O)[O-])c(Nc2cccc(Cl)c2)n1 94.1%
O=C(N/N=C/c1ccccc1)c1cccc2ccccc12 98.3%
CSc1ccccc1OCc1cc(C(=O)N2CCN(C)C(c3ccccc3)C2)no1 (configuration not stated) 101%
COC(=O)COc1c(Cl)cc(Cl)c2ccc(C)nc12 105%
COc1ccc(NC(=O)O/N=C2/CCCc3ccc(OC)cc32)cc1 104%
COc1ccc(OC)c(Nc2nc(NCCC(C)C)nc(N)c2[N+](=O)[O-])c1 103%
Cc1ccc(Nc2cc(=O)[nH]c(=O)[nH]2)cc1C 96.5%
O=C(O)CCCCCNc1ncnc2ccc(Br)cc12 99.8%
CSc1nc(S(C)(=O)=O)nc2[nH]c(=O)[nH]c12 100%
COc1ccc(OC)c(N/C(C)=C/C(=O)c2ccccc2)c1 103%
O=C(O)CCS(=O)(=O)c1nc(-c2cccs2)cc(C(F)(F)F)n1 97%
OCc1ccc(O)c2ncccc12 101%
CC(=O)Nc1ccc(-c2nc3cc(Cl)ccc3o2)cc1 99.3%
Cc1cccc(N/C=C/C(=O)c2ccc(Cl)cc2)c1 99.6%
